# Test results taken from the supplement of paper PMC12282887.
# ± gives the standard deviation of the averaged measurements.
# Tests used:
# Assay in all cases: promoter activity interaction Z-score (Lux/OD deviation from empty-vector control); higher = stronger promoter induction by the compound
# [1] = tested on: E. coli BW25113 acrABp lux reporter
# Procedure, shortened: (§1)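 Low-copy luxCDABE promoter reporters were carried by E. coli BW25113, either wild type or lacking one of three genes, grown in 40 µl LB Lennox in 384-well plates at 37°C. Each compound was run at four 1:2 dilutions in biological duplicates, with OD600 and luminescence read every 30 min for 12 h. Integration used 0–8 h for wild type and 1–9 h for deletion strains, and wells under 10% of the median growth value were removed. Luminescence normalised to growth was fitted against a control, and the Z-transformed residual is the score.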
# [2] = tested on: E. coli BW25113 marRABp lux reporter
# Procedure, shortened: as §1
# [3] = tested on: E. coli BW25113 micFp lux reporter
# Procedure, shortened: as §1
# [4] = tested on: E. coli BW25113 ompFp lux reporter
# Procedure, shortened: as §1
# [5] = 19.1 µg/ml, genetic background: wild type
# [6] = 19.1 µg/ml, genetic background: ΔmarA
# [7] = 19.1 µg/ml, genetic background: Δrob
# [8] = 19.1 µg/ml, genetic background: ΔsoxS
# [9] = 38.3 µg/ml, genetic background: wild type
# [10] = 38.3 µg/ml, genetic background: ΔmarA
# [11] = 38.3 µg/ml, genetic background: Δrob
# [12] = 38.3 µg/ml, genetic background: ΔsoxS
# [13] = 76.6 µg/ml, genetic background: wild type
# [14] = 76.6 µg/ml, genetic background: ΔmarA
# [15] = 76.6 µg/ml, genetic background: Δrob
# [16] = 76.6 µg/ml, genetic background: ΔsoxS
# [17] = 153.1 µg/ml, genetic background: wild type
# [18] = 153.1 µg/ml, genetic background: ΔmarA
# [19] = 153.1 µg/ml, genetic background: Δrob
# [20] = 153.1 µg/ml, genetic background: ΔsoxS
smiles,measurement,setting,value
Nc1ccc(C(=O)O)c(O)c1 [4-Aminosalicylic acid],promoter activity interaction Z-score,[1]; [5],-0.149 ± 0.057
same,promoter activity interaction Z-score,[1]; [6],-0.463 ± 0.94
same,promoter activity interaction Z-score,[1]; [7],-0.0648 ± 0.1
same,promoter activity interaction Z-score,[1]; [8],0.0906 ± 0.23
same,promoter activity interaction Z-score,[1]; [9],-0.194 ± 0.071
same,promoter activity interaction Z-score,[1]; [10],-0.226 ± 0.02
same,promoter activity interaction Z-score,[1]; [11],0.179 ± 0.24
same,promoter activity interaction Z-score,[1]; [12],0.221 ± 0.28
same,promoter activity interaction Z-score,[1]; [13],-0.276 ± 0.035
same,promoter activity interaction Z-score,[1]; [14],-0.0192 ± 0.31
same,promoter activity interaction Z-score,[1]; [15],-0.218 ± 0.18
same,promoter activity interaction Z-score,[1]; [16],-0.00319 ± 0.25
same,promoter activity interaction Z-score,[1]; [17],-0.212 ± 0.19
same,promoter activity interaction Z-score,[1]; [18],0.164 ± 0.025
same,promoter activity interaction Z-score,[1]; [19],0.0189 ± 0.39
same,promoter activity interaction Z-score,[1]; [20],0.952 ± 1.3
same,promoter activity interaction Z-score,[2]; [5],0.109 ± 0.4
same,promoter activity interaction Z-score,[2]; [6],0.307 ± 0.0067
same,promoter activity interaction Z-score,[2]; [7],0.19 ± 0.12
same,promoter activity interaction Z-score,[2]; [8],0.147 ± 0.18
same,promoter activity interaction Z-score,[2]; [9],0.0516 ± 0.015
same,promoter activity interaction Z-score,[2]; [10],0.172 ± 0.09
same,promoter activity interaction Z-score,[2]; [11],0.493 ± 0.39
same,promoter activity interaction Z-score,[2]; [12],0.161 ± 0.086
same,promoter activity interaction Z-score,[2]; [13],-0.0573 ± 0.025
same,promoter activity interaction Z-score,[2]; [14],-0.242 ± 0.12
same,promoter activity interaction Z-score,[2]; [15],0.384 ± 0.31
same,promoter activity interaction Z-score,[2]; [16],-0.0494 ± 0.21
same,promoter activity interaction Z-score,[2]; [17],0.642 ± 0.055
same,promoter activity interaction Z-score,[2]; [18],0.698 ± 0.021
same,promoter activity interaction Z-score,[2]; [19],0.956 ± 0.3
same,promoter activity interaction Z-score,[2]; [20],0.968 ± 0.13
same,promoter activity interaction Z-score,[3]; [5],0.127 ± 0.069
same,promoter activity interaction Z-score,[3]; [6],0.157 ± 0.12
same,promoter activity interaction Z-score,[3]; [7],0.223 ± 0.068
same,promoter activity interaction Z-score,[3]; [8],0.335 ± 0.24
same,promoter activity interaction Z-score,[3]; [9],0.103 ± 0.31
same,promoter activity interaction Z-score,[3]; [10],0.0571 ± 0.12
same,promoter activity interaction Z-score,[3]; [11],0.346 ± 0.16
same,promoter activity interaction Z-score,[3]; [12],0.348 ± 0.31
same,promoter activity interaction Z-score,[3]; [13],0.399 ± 0.11
same,promoter activity interaction Z-score,[3]; [14],0.312 ± 0.014
same,promoter activity interaction Z-score,[3]; [15],0.842 ± 0.12
same,promoter activity interaction Z-score,[3]; [16],0.567 ± 0.32
same,promoter activity interaction Z-score,[3]; [17],0.955 ± 0.34
same,promoter activity interaction Z-score,[3]; [18],0.278 ± 0.066
same,promoter activity interaction Z-score,[3]; [19],1.89 ± 0.16
same,promoter activity interaction Z-score,[3]; [20],2.24 ± 0.04
same,promoter activity interaction Z-score,[4]; [5],-0.191 ± 0.28
same,promoter activity interaction Z-score,[4]; [6],-0.0337 ± 0.042
same,promoter activity interaction Z-score,[4]; [7],0.485 ± 0.12
same,promoter activity interaction Z-score,[4]; [8],0.498 ± 0.63
same,promoter activity interaction Z-score,[4]; [9],-0.538 ± 0.33
same,promoter activity interaction Z-score,[4]; [10],0.43 ± 0.48
same,promoter activity interaction Z-score,[4]; [11],0.92 ± 0.71
same,promoter activity interaction Z-score,[4]; [12],0.203 ± 0.35
